An excerpt weighted towards active compounds, which were near 10% of everything screened.
Six1-Eya2 inh: qHTS Assay for Inhibitors of the Six1/Eya2 Interaction | Homeobox protein SIX1 (Homo sapiens) + Protein phosphatase EYA2 (Homo sapiens), … | AlphaScreen GST-Six1/His-Eya2 binding, biochemical; active compounds read low | activity change, % (concentration not given with the values) | 360,000 tested, 0.56% active | AID 651725, 2012; in the data active = activity change below about -65%; inconclusive = mostly about -30% to -63%
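AlphaScreen with GST-Six1 and His-Eya2 (5X mix: 250 nM and 500 nM), glutathione donor and nickel acceptor beads; buffer 50 mM Tris pH 8.0, 300 mM NaCl, 1 mM TCEP; 1 h at 37 C in the dark.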
JMJD2A Tudor: qHTS Assay for Inhibitors of JMJD2A-Tudor Domain; Lysine-specific demethylase 4A (Homo sapiens), O75164; AID 504339, 2011; Potency, µM (series often up to 114 µM), most hits filed as inhibitors; AlphaScreen JMJD2A-Tudor / H3K4me3 peptide binding; 390,000 tested, 4.4% active; note: nearly all actives have a fitted effect of over 50% in size
G9a inh: qHTS Assay for Inhibitors of Histone Lysine Methyltransferase G9a. Histone-lysine N-methyltransferase EHMT2 (Homo sapiens), Q96KQ7. G9a H3K9 monomethylation, AlphaScreen, 2 h. Potency, µM (titrated, usually from 102 µM), actives largely listed as inhibitors. 350,000 tested, 8.8% active; note: nearly all actives have a fitted effect of over 75% in size
Target sequence (Q96KQ7 913-1193 limits assumed): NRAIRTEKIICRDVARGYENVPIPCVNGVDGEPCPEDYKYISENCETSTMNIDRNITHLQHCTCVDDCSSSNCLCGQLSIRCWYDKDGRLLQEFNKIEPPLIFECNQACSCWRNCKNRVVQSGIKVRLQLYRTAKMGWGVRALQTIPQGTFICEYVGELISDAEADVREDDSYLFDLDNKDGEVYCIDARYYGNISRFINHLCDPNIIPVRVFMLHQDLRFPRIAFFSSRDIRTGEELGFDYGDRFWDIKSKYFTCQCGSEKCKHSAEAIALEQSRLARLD
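Signal arises when biotinylated H3K9 peptide, once monomethylated, bridges streptavidin donor and antibody-captured acceptor beads. Enzyme at 20 nM was preincubated 15 min with test compounds; peptide 500 nM and SAM 20 uM then reacted for 2 h.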
BAZ2B inh: qHTS Assay for Inhibitors of BAZ2B. AlphaScreen BAZ2B-H3K14Ac peptide displacement. Potency, µM (doses to about 114 µM), actives largely listed as inhibitors. 360,000 tested, 4.4% active. AID 504333, 2011; note: nearly all actives have a fitted effect of over 60% in size
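In this displacement format the biotinylated H3(5-23) peptide acetylated at Lys14 serves as ligand at 50 nM, with BAZ2B at 50 nM in PBS pH 7.4 containing 0.01% Tween-20. Donor and acceptor beads are 10 ug/mL final.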
CtBP-E1A inh: qHTS Assay for Inhibitors of the CtBP/E1A Interaction; CtBP / adenovirus E1A interaction (AlphaScreen); AlphaScreen GST-E1A/His-CtBP binding, 1536-well; active compounds read low; activity change, % (no concentration beside the values); 340,000 tested, 0.49% active; in the data active = activity change below about -65%; inconclusive = mostly about -30% to -63%
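Protein mix (5X: 125 nM each GST-E1A, His-CtBP) was incubated with pinned compound 2 h at 37 deg C in dark, in 50 mM Tris pH 8.0 buffer with 300 mM NaCl. Glutathione donor and nickel acceptor beads followed; AlphaScreen signal read after 1 h.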
HP1b binding inh: HTS for Inhibitors of HP1-beta Chromodomain Interactions with Methylated Histone Tails | AID 540317, 2011 | 390,000 tested, 0.56% active | Potency, µM (series often up to 114 µM), hits mostly inhibitors | AlphaScreen HP1-beta / biotin-H3K9me3 peptide binding | Chromobox protein homolog 1 (Homo sapiens), P83916; note: nearly all actives have a fitted effect of over 70% in size
Target sequence (P83916 whole entry, looked up): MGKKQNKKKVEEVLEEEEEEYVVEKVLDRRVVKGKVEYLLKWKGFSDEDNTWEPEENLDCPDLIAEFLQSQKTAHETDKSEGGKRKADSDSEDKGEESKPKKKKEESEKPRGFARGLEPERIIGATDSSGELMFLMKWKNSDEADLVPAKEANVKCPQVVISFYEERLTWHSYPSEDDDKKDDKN
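HP1-beta protein (50 nM final) preincubated 30 min at room temperature with biotinylated H3(1-18)K9me3 peptide (50 nM) in PBS pH 7.4, 0.01% Tween-20, then compound added for 30 min. AlphaScreen streptavidin donor/nickel chelate acceptor beads (10 ug/mL final), 30 min dark, luminescence read.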
Numbers stand for hits; . = inactive; ? = inconclusive; / = no result shown; [ ] = remark or other dose. Unless noted, calls come from the whole dose curve; as a rule, active = well fitted inhibition curve with a large enough effect; inconclusive = small, poorly fitted or top-dose-only effect; inactive = no such curve, though single readings can be large or run the other way.

SMILES | Six1-Eya2 inh | JMJD2A Tudor | G9a inh | BAZ2B inh | CtBP-E1A inh | HP1b binding inh
C=CC(=O)Nc1ccc(N(C)c2ccnc(Nc3ccc(N4CCN(C)CC4)cc3)n2)cc1 | ? | 35µM | / | / | . | ?
CN(C)c1ccc(C=NNc2ccccn2)c(Cl)c1 | . | . | / | / | . | .
O=C(N/N=C/c1ccc(F)c(F)c1)c1cccc(S(=O)(=O)N2CCCCC2)c1 | . | . | .[12.7 µM] | . | . | .
C=CCn1c(SCn2nnc3ccccc3c2=O)nnc1-c1ccc(F)cc1 | . | . | 32µM | . | . | .
CCOc1ccccc1C(=O)N1CC(=O)Nc2ccc(C)cc2C1c1ccccc1 (stereo not given) | / | . | . | . | / | .
Cc1c(C#N)c(O)[nH]c(=O)c1N=Nc1ccc(Cl)c(C(=O)O)c1 | . | . | .[2.33 µM] | . | . | .
COc1cc(NC(=O)Cn2c(=O)oc3cc(S(=O)(=O)N4CCCCCC4)ccc32)cc(OC)c1 | / | . | . | . | / | .
O=C(c1ccccc1)N1N=C(c2ccccc2)CC1c1ccccc1O (stereo not given) | . | 11µM | ? | ? | . | ?
CCOC(=O)c1ccc(S(=O)(=O)Nc2ccc(N3CCOCC3)cc2)cc1 | . | . | 79µM | . | . | .
CSCCC(NC(=O)c1cccc(C)c1)C(=O)Nc1sccc1C(N)=O (stereo not given) | . | . | 50µM | . | . | .
NC(CCC(=O)N[C@@H](CS)C(=O)NCC(=O)O)C(=O)O (stereo not given in full) | / | / | .[2.33 µM] | / | / | /
Cc1nnc(C)n1/N=C/c1ccccc1 | . | . | . | . | . | .
Cc1sc(NC(=O)CCCC(=O)O)c(C(N)=O)c1-c1ccccc1 | . | . | 25µM | . | . | .
CCCCN(C(=O)CCOc1ccc(OCC)cc1)c1c(N)n(Cc2ccccc2)c(=O)[nH]c1=O | . | / | / | / | . | /
COc1ccccc1NC(=O)Cn1nc2c3cc(F)ccc3n(Cc3cccc(C)c3)cc-2c1=O | / | . | ? | . | / | .
Cc1c(N/N=C(\C#N)C(=O)c2ccc(Cl)cc2)c(=O)n(-c2ccccc2)n1C | -82 | 79µM | ? | 25µM | -76 | .
CN(CCc1cn[nH]c1)C(=O)CC1C(=O)NCCN1Cc1ccccc1C(F)(F)F (stereo not given) | . | . | 45µM | . | . | .
CC(C)(C)OC(=O)Cc1nnc(CNC(=O)c2ccccc2)s1 | / | . | / | / | / | /
O=C1NC[C@H](CCCCN2C[C@H](Cc3ccccc3)N(CCc3ccc(O)cc3)C(=O)C2=O)N(CCC2CCCCC2)C1=O | . | / | / | / | . | /
O=C(COC(=O)c1ccc(F)c(S(=O)(=O)N2CCOCC2)c1)Nc1ccc2[nH]c(=O)[nH]c2c1 | . | . | / | . | . | .
COCCCn1c(Cc2csc(Nc3ccccc3)n2)nnc1SCC(N)=O | . | ? | 6.3µM | 56µM | . | .
CCN1C[C@@H]2[C@@H]3C(=O)N(C)C(=O)[C@@H]3[C@](Cc3ccccc3)(C1=O)N2C(=O)c1ccc(Cl)c(Cl)c1 | . | . | / | / | . | .
CCNc1ccc(S(=O)(=O)N(C)C)cc1NCC(=O)Nc1ccccc1Cl | . | ? | 40µM | ? | . | .
O=C(NN=Cc1ccc(O)cc1)C(=O)NN=Cc1ccc(O)cc1 | . | . | / | / | . | .
COC(=O)/C=C1\SC(N2CCOCC2)=C(c2ccc(OC)cc2)C1=O | . | . | 2µM | 44.7µM | . | .
O=C1CN(Cc2ccccc2)C(=NCc2ccco2)S1 | . | 79.4µM | . | ? | . | .
C=CCn1c(C(C)NC(=O)c2ccccc2)n[nH]c1=S (stereo not given) | . | 10µM | / | . | . | .
COc1ccc(-c2cc(=O)n(-c3ccc([N+](=O)[O-])cc3)[nH]2)cc1 | ? | 56µM | 10µM | 40µM | . | ?
